VLA-4 agonist: allosterically activates the human VLA-4 integrin. 24,000 tested, under 10 active. Jurkat cells, LDV-FITC binding, flow cytometry. P13612. activation, % at 10 µM (by protocol). AID 528;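 active = fluorescent ligand binding to cells raised by more than 40% of the manganese-induced maximum; inconclusive = compound's own fluorescence above 85% of the ligand control signal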;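 note: 0% = ligand binding without compound and 100% = manganese-stimulated maximal binding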
VLA-4 antagonist: inhibition of LDV-FITC ligand binding to human VLA-4 integrin. P13612. Jurkat cells, LDV-FITC binding with Mn2+, flow cytometry; 100% = Mn2+-driven binding gain fully reversed. inhibition, % at 10 µM (by protocol). actives 0.2% (n = 24,000). AID 529;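 active = inhibition above 50%; inconclusive = compound itself fluorescent, judged against control cell fluorescence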;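 note: 0% = Mn2+ stimulated cells lacking compound and 100% = ligand binding without Mn2+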
FPRL1 binder: human FPRL1 ligand, with FPR counter-screen | FPRL1-expressing cells, fluorescent ligand binding inhibition, flow cytometry | actives 0.3% (n = 24,000) | AID 441 | P25090 | inhibition, % (concentration not given with the values);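 note: 0% = buffer alone and 100% = receptor blocker peptide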
Target sequence (P25090 whole entry, looked up): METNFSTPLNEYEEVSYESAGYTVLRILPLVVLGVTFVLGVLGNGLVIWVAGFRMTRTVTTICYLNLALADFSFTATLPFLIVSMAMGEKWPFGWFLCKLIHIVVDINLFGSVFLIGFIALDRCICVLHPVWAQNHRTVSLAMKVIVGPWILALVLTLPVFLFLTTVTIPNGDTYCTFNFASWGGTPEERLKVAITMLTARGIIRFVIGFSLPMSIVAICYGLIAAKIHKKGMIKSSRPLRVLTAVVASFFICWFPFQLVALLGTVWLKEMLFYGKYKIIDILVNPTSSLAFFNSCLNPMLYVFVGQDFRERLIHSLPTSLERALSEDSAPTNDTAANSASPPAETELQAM
Prostate diff: promotes differentiation of LNCaP prostate cells; flow cytometry side scatter, 4 d; actives 0.56% (n = 24,000); AID 795; side scatter shift, % at 10 µM;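 active = side scatter shift above 30%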;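 note: androgen-responsive LNCaP prostate cancer cells in charcoal-stripped serum medium; percent of cells past a gate set so DMSO wells show 10% shift; higher shift means more granular cells and more differentiation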
FPR ligand: binds the human formylpeptide receptor FPR; inhibition, % (concentration not given with the values); AID 440; actives 0.74% (n = 24,000); FPR-expressing cells, fluorescent ligand binding, flow cytometry; P21462;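 note: 0% = buffer wells and 100% = receptor blocker peptide wells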
Target sequence (P21462 whole entry, looked up): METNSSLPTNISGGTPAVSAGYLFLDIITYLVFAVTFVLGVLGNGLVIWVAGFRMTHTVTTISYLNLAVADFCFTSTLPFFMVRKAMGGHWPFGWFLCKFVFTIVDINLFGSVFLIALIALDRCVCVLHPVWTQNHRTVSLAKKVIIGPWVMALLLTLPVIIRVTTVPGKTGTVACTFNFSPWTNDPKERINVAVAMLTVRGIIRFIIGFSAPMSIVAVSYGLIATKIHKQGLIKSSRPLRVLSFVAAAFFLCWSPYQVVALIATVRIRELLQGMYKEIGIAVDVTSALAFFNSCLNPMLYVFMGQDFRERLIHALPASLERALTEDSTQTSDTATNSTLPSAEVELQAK
Autofluor Jurkat: counter-screen for VLA-4 integrin: compound autofluorescence in Jurkat cells. flow cytometry; active compounds read high; 1 = vehicle-only cell background. fluorescence ratio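 (tested at 10 µM compound in the well)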. actives 0.61% (n = 24,000);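 active = fluorescence ratio above 2.44, which is 1 plus 3 SD of all ratios; inconclusive = signal too bright to measure linearly, ratio around 10 or more; inactive = fluorescence ratio below 2.44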;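 note: green fluorescence of cells measured with 488 nm excitation and 530 nm emission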
Numbers without * were called inactive; ? = inconclusive; nt = no result given. Shown are actives, neighbours in structure and some others; about 1.9% of the full set was active somewhere. Cut-off read from the data, not from the text of the source, unless noted: active = inhibition above about 30%; inconclusive = no clear call, values can overlap the other calls; inactive = below that.

SMILES | VLA-4 agonist | VLA-4 antagonist | FPRL1 binder | Prostate diff | FPR ligand | Autofluor Jurkat
Cc1nc2ccccc2n1CCC(=O)Nc1cccc(F)c1 | -2.3 | -8.3 | 0.1 | 7.0 | 0.9 | 0.82
CC1CCN(S(=O)(=O)N2CCC(C(=O)NCc3cccs3)CC2)CC1 | -8.0 | 14.0 | -2.7 | 2.0 | 1.8 | 1.07
O=C(NCC1CCCO1)C1c2ccccc2C(=O)N1Cc1ccc2c(c1)OCO2 (centres undefined) | 0.0 | -14.0 | -3.7 | 12.0 | -4.4 | 1.07
Nc1nc(Cn2nnc(-c3ccccc3F)n2)nc(N2CCOCC2)n1 | 2.0 | -5.0 | 6.1 | 3.0 | 0.0 | 1
COc1ccc(-n2ncc3c(N4CCN(c5cccc(C)c5C)CC4)ncnc32)cc1 | 2.0 | -2.0 | -2.3 | 19.0 | 7.1 | 1.01
Cc1ccccc1-n1c(Cn2c(=O)sc3ccccc32)nnc1SCC(N)=O | 4.3 | -11.0 | 6.3 | 7.0 | 3.5 | 0.99
COc1cc(C2CC(=O)c3c([nH]c(C(=O)OCCOC(C)C)c3C)C2)cc(OC)c1OC (centres undefined) | 2.0 | 5.0 | 1.0 | 11.0 | 7.6 | 1.04
C=CCOC(=O)C(C#N)c1nc2ccccc2nc1N1CCN(Cc2ccccc2)CC1 (centres undefined) | ? | ? | -5.8 | 5.0 | -0.9 | 2.82*
CCOc1ccccc1NC(=O)c1nc[nH]c1C(=O)Nc1ccccc1OCC | 12.0 | -28.0 | -7.9 | 64.0* | -4.5 | 1.03
Cc1ccc(Nc2nc(C3CC3)cs2)cc1 | ? | ? | 8.0 | 14.0 | 33.7* | 1.37
CCN(CC)CCN1C(=O)C(=O)/C(=C(/O)c2c(C)[nH]c(C(=O)OC)c2C)C1c1ccccc1 (centres undefined) | nt | nt | 15.7 | nt | 30.5* | nt
COc1ccccc1-c1nnc(Nc2nc3c(OC)cccc3s2)o1 | 2.5 | 11.5 | 4.3 | 18.0 | -4.1 | 1.06
OC(COc1ccc(OCC(O)CN2CCCCCC2)cc1)CN1CCCCCC1 (centres undefined) | -9.0 | 1.0 | -0.6 | 2.0 | 4.4 | 0.97
CN(C)c1ccc(C2C=C(c3ccc(Cl)cc3OC(F)F)Nc3ncnn32)cc1 (centres undefined) | ? | ? | -31.8 | 16.0 | -28.6 | 2.76*
COc1ccc(CCn2c(N)c(C#N)c3nc4ccccc4nc32)cc1OC | ? | ? | -4.3 | 16.0 | 5.7 | 1.94
Cc1onc(-c2ccccc2)c1C(=O)NC(CC(=O)O)c1ccc(OC(C)C)cc1 (centres undefined) | -7.0 | 86.5* | 6.3 | 10.0 | -1.3 | 1.02
CCOc1ccccc1NC(=O)CSc1nccn1-c1ccccc1 | -4.0 | 28.0 | 36.6* | 17.0 | 44.1* | 0.97
CC(NC(=O)Cc1cccs1)C(c1cccs1)N1CCN(c2ccccc2F)CC1 (centres undefined) | -5.0 | 17.0 | -3.2 | 9.0 | 5.5 | 0.97
CCOC(=O)Cn1c(=NC(=O)CSC(C)=O)sc2cc(OC)ccc21 | 2.0 | 13.0 | 15.3 | 10.0 | 25.2 | 0.99
O=c1c2c(nc3c(-c4ccc(Cl)cc4)c[nH]n13)CCCC2 | nt | nt | 1.0 | nt | 70.6* | nt
O=C(O)c1ccc2c(c1)[C@@H]1C=CC[C@@H]1[C@H](c1ccccn1)N2 | ? | ? | 1.0 | 0.0 | -3.2 | 1.04
C=CCn1c(C(C)NC(=O)C(C)(C)C)nc2ccccc21 (centres undefined) | 2.0 | -5.0 | -1.4 | 4.0 | 0.9 | 1
COc1ccc(OC)c(C2C=C(c3ccc(C)c(C)c3)Nc3nnnn32)c1 (centres undefined) | ? | ? | -1.8 | 22.0 | -9.6 | 3.64*
COc1ccc(-c2cc(C(F)(F)F)nc(NC3CCCC3)n2)cc1OC | 1.0 | -1.0 | 31.5* | 0.0 | 6.9 | 1.09
CN1CCN(CCCNC(=O)Nc2cccc3ccccc23)CC1 | -4.3 | -7.8 | 31.9* | 3.0 | 4.6 | 1.08
SMILES | VLA-4 agonist | VLA-4 antagonist | FPRL1 binder | Prostate diff | FPR ligand | Autofluor Jurkat
Cc1onc(-c2ccccc2)c1C(=O)NC(C)C | 6.0 | 0.0 | 11.8 | 9.0 | 7.9 | 0.99
CCSc1nnc(NC(=O)C2CCCN(S(=O)(=O)c3cnc[nH]3)C2)s1 (centres undefined) | -1.0 | 0.0 | -0.2 | 7.0 | 4.4 | 1.05
COCCNC(=O)CS(=O)(=O)Cc1nc(-c2ccc(C)cc2)oc1C | ? | ? | -1.8 | 8.0 | -5.1 | 0.99
Cc1onc(-c2ccccc2Cl)c1C(=O)NCCn1c(C)cc2ccccc21 | -1.5 | 3.0 | -4.1 | 18.0 | 4.7 | 0.96
COC(=O)c1[nH]c(C)c(/C(O)=C2\C(=O)C(=O)N(CCCN3CCOCC3)C2c2ccccn2)c1C (centres undefined) | 13.5 | -42.0 | -2.0 | 15.0 | 38.1* | 1.02
CC1CCCCN1C(=O)CSc1nnc(-c2ccc(Cl)s2)o1 (centres undefined) | -7.0 | 8.5 | -1.1 | 10.0 | 5.5 | 1.12
COCCOC(=O)c1cc(C(=O)c2cc(F)ccc2O)coc1=N | ? | ? | -8.2 | 13.0 | -5.8 | 4.08*
Cc1sc(NC(=O)C2CCCCC2C(=O)O)c(C(N)=O)c1-c1ccc(C(C)(C)C)cc1 (centres undefined) | nt | nt | 3.3 | nt | 48.6* | nt
Cc1n[nH]c(C)c1S(=O)(=O)N1CCCC(C(=O)NC2CCCc3ccccc32)C1 (centres undefined) | ? | ? | -3.0 | 4.0 | -0.4 | 2.45*
CC1CCCN(C(=O)Cn2c(-c3nonc3N)nc3ccccc32)C1 (centres undefined) | ? | ? | -2.5 | 12.0 | 1.1 | 3.04*
COc1ccc(CCNC(=O)CC2Nc3ccccc3NC2=O)cc1OC (centres undefined) | ? | ? | -8.0 | 13.0 | -0.4 | 1.5
CCOc1ccc(C2CC(c3cccc(OC)c3)Nc3ncnn32)cc1 (centres undefined) | 1.0 | 10.0 | 0.3 | 6.0 | -2.8 | 1.05
Cc1noc(/C=C/c2ccco2)c1S(=O)(=O)N1CCC(C(=O)N2CCc3ccccc3C2)CC1 | -8.0 | 12.0 | -5.8 | 43.0* | -4.4 | 1.11
CCn1c(N)c(C(=O)NCc2ccco2)sc1=S | 4.0 | 0.0 | 6.4 | 9.0 | -2.7 | 1
COc1ccc(Cc2nnc3n2N=C(c2cc4ccccc4o2)CS3)cc1OC | -4.5 | 5.5 | 5.4 | 8.0 | 1.8 | 1.12
Cn1nc(-c2ccc(Cl)cc2)c2cc(C(=O)NCCCN3CCOCC3)sc21 | -9.0 | 16.0 | -2.8 | 31.0* | -6.3 | 1.17
CCOc1cc(C2C(C(=O)OC)=C(C)N=C3SCCC(=O)N32)ccc1OC(C)=O (centres undefined) | ? | ? | -7.7 | 9.0 | -2.8 | 2.7*
Cc1nc2cc(Cl)c(Cl)cc2nc1C | ? | ? | -3.5 | 3.0 | -8.0 | 3.08*
Cc1ccc(S(=O)(=O)NC(C)C(c2cccs2)N2CCN(C)CC2)cc1 (centres undefined) | 3.0 | 17.0 | 4.6 | 17.0 | 5.7 | 0.97
COc1cccc(N2C(=O)C3ON(c4ccccc4)C(c4cccs4)C3C2=O)c1 (centres undefined) | ? | ? | -3.1 | 3.0 | 39.0* | 1.35
COc1ccc(NC(=O)C2CCN(S(=O)(=O)c3cccnc3)CC2)cc1Cl | 3.0 | 0.0 | -3.8 | 8.0 | -1.3 | 0.98
CN(C(=O)c1ccccn1)c1nnc(-c2cccnc2)s1 | -12.0 | 4.0 | -0.3 | 32.0* | -3.3 | 1
Cc1cc(C)n(-c2nc3ccccc3nc2Nc2ccc3c(c2)OCO3)n1 | ? | ? | -4.3 | 21.0 | -8.6 | 1.53

Compound activity (PubChem BioAssay)
